Screening data deposited in PubChem by several laboratories.
Hits are enriched below; roughly 3.8% of the tested compounds scored in any of these assays.
PAFAH1B3 FP inh = inhibitors of human PAFAH1B3; inhibition, % at 3.39 µM; Q15102; recombinant PAFAH1B3, FP-rhodamine probe, fluorescence polarization; actives 0.28% (n = 340,000);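 active = inhibition above the screen-wide average of all tested compounds plus 3 SD, cut at about 25% in these data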
Target sequence (Q15102 whole entry, looked up): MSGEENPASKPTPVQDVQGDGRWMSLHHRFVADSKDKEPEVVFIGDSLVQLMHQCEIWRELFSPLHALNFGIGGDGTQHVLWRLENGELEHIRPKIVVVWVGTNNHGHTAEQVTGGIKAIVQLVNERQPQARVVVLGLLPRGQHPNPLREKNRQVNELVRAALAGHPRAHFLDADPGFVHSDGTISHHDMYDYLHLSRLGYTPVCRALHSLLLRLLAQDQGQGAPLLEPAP
PAFAH2 inh = inhibitors of human PAFAH2 | actives 0.99% (n = 340,000) | recombinant PAFAH2, FP-rhodamine activity probe, fluorescence polarization | AID 492956 | inhibition, % at 3.39 µM | Q99487;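 active = inhibition above the mean over all tested compounds plus 3 SD, cut at about 30% in these data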;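 note: inhibitors block probe labeling of enzyme so polarization drops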
DSG3 Ab inh = inhibitors of pemphigus antibody binding to human desmoglein-3 | P32926 | DSG3-coupled beads, scFv-anti-DSG3-GFP binding, flow cytometry; stronger effect = lower value | binding (percent of control), % at 10 µM | actives 0.48% (n = 310,000) | AID 588358;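 active = binding more than 3 SD below its plate's average and above zero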;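 note: hits lower antibody fragment binding to DSG3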
pPAFAH FP inh = pPAFAH (human) enzyme inhibition. Q13093. recombinant pPAFAH, FP-rhodamine probe fluorescence polarization. inhibition, % at 3.39 µM. actives 1.5% (n = 330,000). AID 463082;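 active = inhibition above the mean inhibition across the screen plus 3 SD, cut at about 25% in these data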;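 note: inhibitors block binding of the rhodamine activity-based probe so polarization drops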
PAFAH1B2 FP inh = inhibitors of human PAFAH1B2; actives 1.2% (n = 340,000); AID 492953; inhibition, % at 3.39 µM; P68402; recombinant PAFAH1B2, FP-rhodamine activity probe, fluorescence polarization;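 active = inhibition above the mean of all tested compounds plus 3 SD, cut at about 24% in these data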
PfM18AAP inh-1 = PfM18AAP enzyme inhibition; AID 1822; recombinant PfM18AAP, H-Glu-NHMec fluorogenic cleavage; inhibition, % at 7.35 µM; actives 1.2% (n = 290,000);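 active = inhibition above the campaign mean inhibition over all tested compounds plus 3 SD, cut at about 28% in these data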
PfM18AAP inh-2 = PfM18AAP inhibition, confirmation; inhibition, % at 7.35 µM; shares compounds with PfM18AAP inh-1; recombinant PfM18AAP, H-Glu-NHMec fluorogenic cleavage; actives 28% (n = 2,400); AID 2170;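 active = mean inhibition over replicate wells above the hit cutoff set for the earlier primary screen, cut at about 29% in these data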
CTSL1 counter = counter-screen for PFM18AAP inhibitors: confirmation of human cathepsin L inhibitors | shares compounds with PfM18AAP inh-1 | purified cathepsin L1, Z-Leu-Arg-MCA fluorescence | inhibition, % at 5.96 µM | 2,400 tested, under 10 active | AID 2178;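 active = average inhibition across replicates above the hit cutoff set in the earlier primary screen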
Target sequence (P07711 whole entry, looked up): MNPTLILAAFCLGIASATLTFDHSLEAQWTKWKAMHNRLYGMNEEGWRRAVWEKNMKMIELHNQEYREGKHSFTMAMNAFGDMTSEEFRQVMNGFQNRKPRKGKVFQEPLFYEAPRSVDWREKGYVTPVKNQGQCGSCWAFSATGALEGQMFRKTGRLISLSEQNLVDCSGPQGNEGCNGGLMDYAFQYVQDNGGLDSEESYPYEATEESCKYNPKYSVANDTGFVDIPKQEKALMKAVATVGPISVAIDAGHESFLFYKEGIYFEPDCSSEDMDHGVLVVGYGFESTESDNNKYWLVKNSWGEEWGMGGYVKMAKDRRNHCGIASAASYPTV
Each line names hits and unclear results; the compound was inactive in the other large screens (follow-up assays come after a bar, where shown).

CSc1ncnc2c1ncn2CCCN1CCN(c2ccccn2)CC1	none (no result: PAFAH1B3 FP inh, PAFAH2 inh, pPAFAH FP inh, PAFAH1B2 FP inh, PfM18AAP inh-1)
CCOC(=O)Nc1nc2ccc(Cn3cccc3)cc2[nH]1	none (no result: pPAFAH FP inh, PfM18AAP inh-1)
Cn1c(CCC(=O)Nc2cc(S(C)(=O)=O)ccc2Cl)nc2cc(S(=O)(=O)N3CCOCC3)ccc21	none (no result: PfM18AAP inh-1)
O=Nc1c(O)ccc2cc(S(=O)(=O)O)ccc12	none (no result: pPAFAH FP inh, PfM18AAP inh-1)
O=C1CSC(=S)N1/N=C/c1cccc(C(F)(F)F)c1	PfM18AAP inh-1 40 | PfM18AAP inh-2 inactive | CTSL1 counter inactive
O=C(CCN1C(=O)c2ccccc2C1=O)Nn1cnnc1	PfM18AAP inh-1 44.9 | PfM18AAP inh-2 46.4 | CTSL1 counter inactive
Oc1ccc(N2CCN(Cc3c(-c4ccccc4)nc4ccccn34)CC2)cc1	PfM18AAP inh-1 34 | PfM18AAP inh-2 inactive | CTSL1 counter inactive
CC(=O)Nc1ccccc1NC(=O)C/C(C)=N/NC(=O)c1ccccn1	PfM18AAP inh-1 40.6 | PfM18AAP inh-2 inactive | CTSL1 counter inactive
CCCC(=O)N1CC(=O)Nc2ccc(C)cc2C1c1ccccc1 (centres undefined)	none
Cc1ccc(N/C=C(\C2OC(=O)c3ccccc32)[N+](=O)[O-])c(C)c1 (centres undefined)	PfM18AAP inh-1 51 (no result: PAFAH1B3 FP inh, PAFAH2 inh, PAFAH1B2 FP inh) | PfM18AAP inh-2 inactive | CTSL1 counter inactive
Nc1ccc(Oc2ccc3nc(-c4ccccc4)c(-c4ccccc4)nc3c2)cc1	none
COc1cccc(-c2nc3n(n2)CCc2ccccc2-3)c1	none (no result: PAFAH1B3 FP inh, PAFAH2 inh, pPAFAH FP inh, PAFAH1B2 FP inh, PfM18AAP inh-1)
COc1c(OC2OC(C(=O)O)C(O)C(O)C2O)cc(O)c2c(=O)cc(-c3ccccc3)oc12 (centres undefined)	none
COc1ccc(CC(=O)OCC(=O)Nc2ccc(Br)cc2)cc1	none
O=C(CN1C(=O)C2CC=CCC2C1=O)Nc1ccc(OC(F)(F)F)cc1 (centres undefined)	none (no result: PfM18AAP inh-1)
O=C(Nn1cnnc1)c1ccccc1-c1ccccc1	PfM18AAP inh-1 56.4 | PfM18AAP inh-2 63.7 | CTSL1 counter inactive
CC1CCCN(C(c2ccccc2)c2sc3ncnn3c2O)C1 (centres undefined)	PfM18AAP inh-1 55 | PfM18AAP inh-2 inactive | CTSL1 counter inactive
COC(=O)C1=C(C(C)=O)C(c2ccc(C(=O)OC)cc2)n2nnnc2N1 (centres undefined)	PfM18AAP inh-1 51.9 | PfM18AAP inh-2 inactive | CTSL1 counter inactive
O=C(COC(=O)c1ccc(Cl)c(S(=O)(=O)N2CCCCC2)c1)NC1CCCCC1	none (no result: PAFAH1B3 FP inh, PAFAH2 inh, pPAFAH FP inh, PAFAH1B2 FP inh, PfM18AAP inh-1)
Cc1ccc(C(=O)NC(=S)NNC(=O)CCN2CCOCC2)cc1	PfM18AAP inh-1 38 | PfM18AAP inh-2 inactive | CTSL1 counter inactive
Cc1sc(NC(=S)Nc2ccc(F)cc2)c(C(N)=O)c1C	PfM18AAP inh-1 47 | PfM18AAP inh-2 inactive | CTSL1 counter inactive
Cc1cccc2nc(COc3ccc(Cl)c4cccnc34)cn12	none
O=[N+]([O-])c1cc2c(cc1/C=N/n1cnnc1)OCO2	PfM18AAP inh-1 39.3 | PfM18AAP inh-2 inactive | CTSL1 counter inactive
CCC(C)C(CO)NCCCn1cnc(C(=O)Nc2ccc(C)c(C)c2)n1 (centres undefined)	none (no result: pPAFAH FP inh, PfM18AAP inh-1)
COc1cc(C)c(NC(=O)Cc2ccsc2)cc1OC	none (no result: DSG3 Ab inh)
COc1ccc(NC(=S)NNC(=S)Nc2cccc(C(F)(F)F)c2)cc1	PfM18AAP inh-1 42 | PfM18AAP inh-2 inactive | CTSL1 counter inactive
CC(=O)Nc1ccc(NCC(=O)c2ccccc2)cc1	PfM18AAP inh-1 34.0 | PfM18AAP inh-2 inactive | CTSL1 counter inactive
Cc1ccc(/C=C/C(=O)Nc2nn[nH]n2)o1	PfM18AAP inh-1 51.3 | PfM18AAP inh-2 inactive | CTSL1 counter inactive
CC(=O)c1ccc2c(c1)C1C=CCC1C(c1cc3c(cc1Br)OCO3)N2 (centres undefined)	none (no result: PfM18AAP inh-1)
COc1cccc2cc(C(=O)NCCc3ccccc3)oc12	none
C/C(=N/NC(=O)c1cc(O)c(O)c(O)c1)c1ccc([N+](=O)[O-])cc1	PfM18AAP inh-1 50 (no result: pPAFAH FP inh) | PfM18AAP inh-2 inactive | CTSL1 counter inactive
CC(=O)Nc1ccc(S(=O)(=O)N(CCCN2CCOCC2)Cc2cccs2)cc1	none
CC(C)Cc1nnc(NC(=O)CSc2ncn[nH]2)s1	PfM18AAP inh-1 38.0 | PfM18AAP inh-2 40.0 | CTSL1 counter inactive
CC1(C)Cc2c(sc3nc(=S)[nH]c(N)c23)CO1	PfM18AAP inh-1 32 (no result: PAFAH1B3 FP inh, PAFAH2 inh, DSG3 Ab inh, PAFAH1B2 FP inh) | PfM18AAP inh-2 inactive | CTSL1 counter inactive
O=C(NC(=O)N1CCN(c2ccc([N+](=O)[O-])cn2)CC1)c1c(Cl)cccc1Cl	none (no result: PAFAH1B3 FP inh, PAFAH2 inh, DSG3 Ab inh, PAFAH1B2 FP inh)
C=CCCC(=O)NC1CC(C)(C)Cc2c1cnn2-c1ccc(OC)cc1 (centres undefined)	none
O=C(NCCOC(=O)c1ccccc1)c1ccc([N+](=O)[O-])cc1	none
CCCS(=O)(=O)c1nc(S(=O)(=O)c2ccc(C)cc2)c(N2CCN(C)CC2)s1	none
Cc1c(C#N)c(O)n(CCO)c(=O)c1N=Nc1ccccc1	none
O=C(CCCN1C(=O)c2ccccc2C1=O)NCCc1ccc(OC(F)F)cc1	DSG3 Ab inh inconclusive
CCc1c(O)nc(SCC(=O)Nc2nc3ccccc3s2)n(C2CCCCC2)c1=O	none (no result: DSG3 Ab inh)
CCCCc1nc2sc3c(=O)[nH]c(=S)[nH]c3c2c2c1CCC2	none (no result: pPAFAH FP inh, PfM18AAP inh-1)
COc1ccc2cc(C(=O)N3CCCC(Nc4ccc(F)cc4)C3)n(C)c2c1 (centres undefined)	none
COc1cc(NC2c3ccccc3C(=O)N2Cc2ccc3c(c2)OCO3)cc(OC)c1 (centres undefined)	none
CCOC(=O)C1=C(COC(=O)c2ccc(OC)c(S(=O)(=O)N3CCOCC3)c2)NC(=O)NC1C (centres undefined)	none (no result: pPAFAH FP inh, PfM18AAP inh-1)
S=c1nc(C23CC4CC(CC(C4)C2)C3)[nH][nH]1	PfM18AAP inh-1 36 | PfM18AAP inh-2 inactive | CTSL1 counter inactive
CCOC(=O)C1=C(O)/C(=C\c2ccc(O)c(OCC)c2)N=C1C	PfM18AAP inh-1 40 | PfM18AAP inh-2 inactive | CTSL1 counter inactive
COc1ccc(/C=N/Nc2nc(C(=O)O)cs2)cc1	PfM18AAP inh-1 34 | PfM18AAP inh-2 inactive | CTSL1 counter inactive
N#Cc1c(/N=C/c2cccs2)sc2c1CCCCC2	PfM18AAP inh-1 34 | PfM18AAP inh-2 inactive | CTSL1 counter inactive
O=C(O)C1CCN(S(=O)(=O)c2ccc(N3CCCC3C(=O)O)c([N+](=O)[O-])c2)CC1 (centres undefined)	PfM18AAP inh-1 36 (no result: DSG3 Ab inh) | PfM18AAP inh-2 inactive | CTSL1 counter inactive
O=C1/C(=C/c2ccncc2)SC(=S)N1Nc1ccccc1	PfM18AAP inh-1 32.2 (no result: PAFAH1B3 FP inh, PAFAH2 inh, PAFAH1B2 FP inh) | PfM18AAP inh-2 inactive | CTSL1 counter inactive
Cc1cc2cc(CNC(=O)CCC(=O)O)ccc2n1C	none
